# Laboratory results as given in the supplement of paper PMC8728848.
# The full list was thinned out, with the strongest signals kept by preference.
# B1: STA (Solanum tuberosum) (protein)
# chain: NASAPLPYPQCGLKKGGGKCIKTGECCSIWGWCGTTSDYCAPGYCQKQCPGPYPQGRCGWQANGKSCPTGTGQCCSNAGWCGTTSDYCAPNNCQSQCKLPPPPPSPPPPPPSPPPPSPPPPPPSPPPPSPSPPPPPPSPPPPSPPPPSPPPPSPPPPPSPSPPPPPPSPPPPPPPLPYPQCGMKKGGGKCIKTGECCSIWGWCGTTSKYCSPGYCQMQCPDPYPEGRCGWQANGKSCPTGTGQCCSNAGWCGTTSAYCAPVNCQAQCNTTTLTSPIKNRMRGIESFMLNVV
# B2: Cohesin-hDCIR (Homo sapiens) (protein)
# chain: LDDLDAVRIKVDTVNAKPGDTVRIPVRFSGIPSKGIANCDFVYSYDPNVLEIIEIEPGDIIVDPNPDKSFDTAVYPDRKIIVFLFAEDSGTGAYAITKDGVFATIVAKVKEGAPNGLSVIKFVEVGGFANNDLVEQKTQFFDGGANVGDTTEPATPTTPVTTPTTTDDLDAASQKYSQLLEKKTTKELVHTTLECVKKNMPVEETAWSCCPKNWKSFSSNCYFISTESASWQDSEKDCARMEAHLLVINTQEEQDFIFQNLQEESAYFVGLSDPEGQRHWQWVDQTPYNESSTFWHPREPSDPNERCVVLNFRKSPKRWGWNDVNCLGPQRSVCEMMKIHLHHHHHH
# B3: 7WC (Trifolium repens) (protein)
# chain: MGTITSYAVVFDAGSTGSRVHVYHFDQNLDLLHIGKDVEFYNKIQPGLSAYADNPEQAAKSLIPLLEQAENVVPEDFHSKTPIRLGATAGLRLLDGDASERILQAVRDMLNNKSTFNVQPDAVSIIDGTQEGSYLWVTINYVLGNLGKRFTNTVGVIDLGGGSVQMAYAVSKKTARNAPKVTDGEDPYIKKIVLKGKPYDLYVHSYLHFGREASRAEILKVTHGSASPCILAGFDGIYTYSGEEFKASAPTSGANFDKCKKIIQKALKLDYPCPYQNCTFGGIWNGGGGSGQKKLFAASSFFYLPQDVGMVDPNKSNLKLRPVDLENKAKIVCTLNVEDVKSAYPLLEKFNIVPYACMDLIYQYELLVDGFGLDPLQEITAGEKIEYQEALVDAAWALGNAVEAVLLLPKFERLMYFVVEHHHHHH
# B4: CD23 (Homo sapiens) (protein)
# chain: MELQVSSGFVCNTCPEKWINFQRKCYYFGKGTKQWVHARYACDDMEGQLVSIHSPEEQDFLTKHASHTGSWIGLRNLDLKGEFIWVDGSHVDYSNWAPGEPTSRSQGEDCVMMRGSGRWNDAFCDRKLGAWVCDRLATCTPPASEGSAESMGPDSRPDPDGRLPTPSAPLHS
# What was measured:
# Test in all cases: glycan array binding signal (z-score within array); higher = stronger binding
# Settings in all cases: glycan notation: IUPAC condensed, linker removed
# [1] = molecular target: Fuc(a1-2)Gal(b1-4)GlcNAc6S
# In short: (§1)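 From the Consortium for Functional Glycomics database, 3228 arrays were curated, keeping only those whose protein sequence was available. Binding is given as a within-array Z-score averaged across arrays sharing a protein sequence and across linkers. Negative Z-scores can be read as non-binding.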
# [2] = molecular target: Fuc(a1-2)Gal(b1-4)[Fuc(a1-3)]GalNAc(b1-3)Gal(b1-4)[Fuc(a1-3)]GlcNAc(b1-3)Gal(b1-4)[Fuc(a1-3)]GalNAc
# In short: as §1
# [3] = molecular target: Fuc(a1-2)[GalNAc(a1-3)]Gal(b1-4)GlcNAc
# In short: as §1
# [4] = molecular target: Gal(a1-3)Gal(b1-4)GlcNAc
# In short: as §1
# [5] = molecular target: Gal(b1-4)GalNAc(b1-3)[Fuc(a1-2)]Gal(b1-4)GlcNAc
# In short: as §1
# [6] = molecular target: Gal(b1-4)GlcNAc(b1-6)GalNAc
# In short: as §1
# [7] = molecular target: Gal3S(b1-4)GlcNAc
# In short: as §1
# [8] = molecular target: Gal3S(b1-4)GlcNAc6S
# In short: as §1
# [9] = molecular target: Gal4S(b1-4)GlcNAc
# In short: as §1
# [10] = molecular target: GlcNAc(b1-3)[GlcNAc(b1-6)]GlcNAc
# In short: as §1
# [11] = molecular target: Man(a1-2)Man(a1-2)Man(a1-6)[Man(a1-3)]Man
# In short: as §1
# [12] = molecular target: Neu5Ac(a2-3)Gal
# In short: as §1
# [13] = molecular target: Neu5Ac(a2-3)Gal(b1-4)GlcNAc6S
# In short: as §1
# [14] = molecular target: Neu5Ac(a2-3)Gal(b1-4)[Fuc(a1-3)]GlcNAc6S
# In short: as §1
# [15] = molecular target: Neu5Ac(a2-8)Neu5Ac(a2-8)Neu5Ac(a2-3)Gal(b1-4)Glc
# In short: as §1
# [16] = molecular target: Neu5Ac9Ac(a2-6)Gal(b1-4)GlcNAc
# In short: as §1
# [17] = molecular target: Neu5Ac(a2-3)Gal(b1-3)GalNAc(b1-4)[Neu5Ac(a2-8)Neu5Ac(a2-3)]Gal(b1-4)Glc
# In short: as §1
# [18] = molecular target: Neu5Ac(a2-3)Gal(b1-3)GalNAc6S
# In short: as §1
# [19] = molecular target: Neu5Ac(a2-3)Gal(b1-3)GlcNAc(b1-2)Man
# In short: as §1
# [20] = molecular target: Neu5Ac(a2-3)Gal(b1-3)GlcNAc(b1-2)Man(a1-3)[Neu5Ac(a2-3)Gal(b1-3)GlcNAc(b1-2)Man(a1-6)]Man(b1-4)GlcNAc(b1-4)GlcNAc
# In short: as §1
# [21] = molecular target: Neu5Ac(a2-3)Gal(b1-4)GlcNAc(b1-2)Man(a1-3)[GlcNAc(b1-4)][Neu5Ac(a2-3)Gal(b1-4)GlcNAc(b1-2)Man(a1-6)]Man(b1-4)GlcNAc(b1-4)GlcNAc
# In short: as §1
# [22] = molecular target: Neu5Ac(a2-3)Gal(b1-4)GlcNAc(b1-2)[Neu5Ac(a2-3)Gal(b1-4)GlcNAc(b1-4)]Man(a1-3)[GlcNAc(b1-4)][Neu5Ac(a2-3)Gal(b1-4)GlcNAc(b1-2)[Neu5Ac(a2-3)Gal(b1-4)GlcNAc(b1-6)]Man(a1-6)]Man(b1-4)GlcNAc(b1-4)GlcNAc
# In short: as §1
# [23] = molecular target: Neu5Ac(a2-3)Gal(b1-4)GlcNAc(b1-3)[Neu5Ac(a2-3)Gal(b1-4)GlcNAc(b1-6)]GalNAc
# In short: as §1
# [24] = molecular target: Neu5Ac(a2-3)Gal(b1-4)[Fuc(a1-3)]GlcNAc
# In short: as §1
# [25] = molecular target: Neu5Ac(a2-3)Gal(b1-4)[Fuc(a1-3)]GlcNAc(b1-6)[Gal(b1-3)]GalNAc
# In short: as §1
# [26] = molecular target: Neu5Ac(a2-3)Gal6S(b1-4)GlcNAc
# In short: as §1
# [27] = molecular target: Neu5Ac(a2-8)Neu5Ac
# In short: as §1
# [28] = molecular target: Neu5Gc(a2-3)Gal(b1-3)GlcNAc
# In short: as §1
# [29] = molecular target: Fuc(a1-2)Gal(b1-4)[Fuc(a1-3)]GalNAc(b1-3)Gal(b1-4)[Fuc(a1-3)]GlcNAc
# In short: as §1
# [30] = molecular target: Fuc(a1-2)Gal(b1-4)[Fuc(a1-3)]GlcNAc
# In short: as §1
# [31] = molecular target: Gal(a1-3)Gal(b1-3)Glc
# In short: as §1
# [32] = molecular target: Gal(b1-3)[Neu5Ac(a2-6)]GalNAc
# In short: as §1
# [33] = molecular target: Gal(b1-4)GlcNAc(b1-3)Gal(b1-4)Glc
# In short: as §1
# [34] = molecular target: Glc(a1-4)Glc
# In short: as §1
# [35] = molecular target: GlcNAc(b1-3)Gal(b1-4)GlcNAc(b1-3)Gal(b1-4)GlcNAc
# In short: as §1
# [36] = molecular target: Man(a1-2)Man(a1-3)Man
# In short: as §1
# [37] = molecular target: Neu5Ac(a2-3)Gal(b1-3)[Fuc(a1-4)]GlcNAc(b1-3)Gal(b1-4)[Fuc(a1-3)]GlcNAc
# In short: as §1
# [38] = molecular target: Neu5Ac(a2-3)Gal(b1-4)[Fuc(a1-3)]GlcNAc(b1-3)Gal(b1-4)[Fuc(a1-3)]GlcNAc(b1-3)Gal(b1-4)[Fuc(a1-3)]GlcNAc
# In short: as §1
# [39] = molecular target: Neu5Ac(a2-6)GalNAc
# In short: as §1
# [40] = molecular target: Fuc(a1-2)[Gal(a1-3)]Gal
# In short: as §1
# [41] = molecular target: Fuc(a1-2)[Gal(a1-3)]Gal(b1-3)GlcNAc
# In short: as §1
# [42] = molecular target: Fuc(a1-2)[Gal(a1-3)]Gal(b1-4)[Fuc(a1-3)]GlcNAc
# In short: as §1
# [43] = molecular target: Fuc(a1-2)[GalNAc(a1-3)]Gal(b1-4)[Fuc(a1-3)]GlcNAc
# In short: as §1
# [44] = molecular target: Fuc(a1-3)[Gal3S(b1-4)]Glc6S
# In short: as §1
# [45] = molecular target: Fuc(a1-3)[Gal3S(b1-4)]GlcNAc6S
# In short: as §1
# [46] = molecular target: Gal(a1-6)Glc
# In short: as §1
# [47] = molecular target: Gal(b1-4)GlcNAc(b1-2)Man(a1-3)[Gal(b1-4)GlcNAc(b1-2)Man(a1-6)]Man(b1-4)GlcNAc(b1-4)GlcNAc
# In short: as §1
# [48] = molecular target: GalNAc(b1-4)GlcNAc
# In short: as §1
# [49] = molecular target: GlcNAc(b1-2)Man(a1-3)[GlcNAc(b1-2)Man(a1-6)]Man(b1-4)GlcNAc(b1-4)GlcNAc
# In short: as §1
# [50] = molecular target: GlcNAc(b1-3)Gal(b1-3)GalNAc
# In short: as §1
# [51] = molecular target: GlcNAc(b1-3)Gal(b1-4)Glc
# In short: as §1
# [52] = molecular target: Neu5Ac(a2-3)Gal(b1-3)GlcNAc(b1-3)Gal(b1-3)GlcNAc
# In short: as §1
# [53] = molecular target: Neu5Ac(a2-3)Gal(b1-4)[Fuc(a1-3)]GlcNAc(b1-3)Gal
# In short: as §1
# [54] = molecular target: Neu5Ac(a2-3)Gal(b1-4)[Fuc(a1-3)]GlcNAc(b1-3)Gal(b1-4)GlcNAc
# In short: as §1
# [55] = molecular target: Neu5Ac(b2-6)GalNAc
# In short: as §1
# [56] = molecular target: Neu5Gc(a2-6)Gal(b1-4)GlcNAc
# In short: as §1
binder,measurement,setting,value
B1,glycan array binding signal (z-score),[1],0.551
same,glycan array binding signal (z-score),[2],-0.504
same,glycan array binding signal (z-score),[3],2.86
same,glycan array binding signal (z-score),[4],3.27
same,glycan array binding signal (z-score),[5],0.033
same,glycan array binding signal (z-score),[6],2.69
same,glycan array binding signal (z-score),[7],2.55
same,glycan array binding signal (z-score),[8],2.58
same,glycan array binding signal (z-score),[9],3.08
same,glycan array binding signal (z-score),[10],-0.269
same,glycan array binding signal (z-score),[11],-0.506
same,glycan array binding signal (z-score),[12],-0.507
same,glycan array binding signal (z-score),[13],3.23
same,glycan array binding signal (z-score),[14],-0.49
same,glycan array binding signal (z-score),[15],-0.5
same,glycan array binding signal (z-score),[16],-0.498
B2,glycan array binding signal (z-score),[17],-0.554
same,glycan array binding signal (z-score),[18],1.41
same,glycan array binding signal (z-score),[19],-0.373
same,glycan array binding signal (z-score),[20],-0.312
same,glycan array binding signal (z-score),[21],-0.66
same,glycan array binding signal (z-score),[22],-0.508
same,glycan array binding signal (z-score),[23],0.114
same,glycan array binding signal (z-score),[13],-0.518
same,glycan array binding signal (z-score),[24],-0.342
same,glycan array binding signal (z-score),[25],-0.187
same,glycan array binding signal (z-score),[26],-0.608
same,glycan array binding signal (z-score),[27],-0.297
same,glycan array binding signal (z-score),[28],-0.174
B3,glycan array binding signal (z-score),[29],-0.347
same,glycan array binding signal (z-score),[30],-0.391
same,glycan array binding signal (z-score),[31],-0.298
same,glycan array binding signal (z-score),[32],-0.464
same,glycan array binding signal (z-score),[33],-0.215
same,glycan array binding signal (z-score),[9],-0.335
same,glycan array binding signal (z-score),[34],2.65
same,glycan array binding signal (z-score),[35],-0.327
same,glycan array binding signal (z-score),[10],0.685
same,glycan array binding signal (z-score),[11],9.79
same,glycan array binding signal (z-score),[36],-0.261
same,glycan array binding signal (z-score),[37],4.17
same,glycan array binding signal (z-score),[13],-0.474
same,glycan array binding signal (z-score),[38],2.57
same,glycan array binding signal (z-score),[39],-0.153
same,glycan array binding signal (z-score),[16],-0.491
B4,glycan array binding signal (z-score),[1],-0.186
same,glycan array binding signal (z-score),[30],0.228
same,glycan array binding signal (z-score),[40],-0.374
same,glycan array binding signal (z-score),[41],-0.086
same,glycan array binding signal (z-score),[42],0.988
same,glycan array binding signal (z-score),[43],0.752
same,glycan array binding signal (z-score),[44],2.25
same,glycan array binding signal (z-score),[45],0.491
same,glycan array binding signal (z-score),[46],0.204
same,glycan array binding signal (z-score),[47],-0.225
same,glycan array binding signal (z-score),[48],-0.48
same,glycan array binding signal (z-score),[49],-0.157
same,glycan array binding signal (z-score),[50],1.43
same,glycan array binding signal (z-score),[51],-0.494
same,glycan array binding signal (z-score),[52],-0.189
same,glycan array binding signal (z-score),[53],-0.435
same,glycan array binding signal (z-score),[54],1.15
same,glycan array binding signal (z-score),[55],-0.582
same,glycan array binding signal (z-score),[16],1.43
same,glycan array binding signal (z-score),[56],-0.645
